This passage reports growth results from PubChem BioAssay (NCI).

Holding throughout (experiment): NCI-60 one-dose screen, 48 h (100 = growth as untreated, 0 = no growth, -100 = all killed)
Common to all, as to conditions: 10 µM unless noted

For assay [1], the system named is HCT-15 colon.
Assay [2] deals with HT29 colon.
Assay [3] concerns SNB-75 CNS.
Assay [4] concerns SNB-19 CNS.
In assay [5] the test system is U251 CNS.
Assay [6] has as its system PC-3 prostate.
For assay [7], the system named is SK-MEL-5 melanoma.
The subject of assay [8] is UACC-62 melanoma.
Assay [9] relates to SK-MEL-28 melanoma.

About 83,000 compounds went through this panel and 20% of them were active in at least one assay; those are over-represented in the sample as a whole.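 Method: cells in 96-well plates; compound added at one concentration; 48 h incubation; percent growth measured; values under 10 scored active.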 Unmarked numbers belong to inactive results. Active and inactive are the calls of the source.

Regarding `CCN1CCN(C(=O)[C@]23CCC(C)(C)C[C@@H]2C2=CC[C@@H]4[C@@]5(C)C/C(=C/c6cccnc6)C(=O)C(C)(C)[C@@H]5CC[C@@]4(C)[C@]2(C)CC3)CC1`, the growth was 13.7% in [1]; 10.6% in [2]; 45.3% in assay [3]; 48.3% in assay [4]; -88.1% (active) in assay [5]; 17.2% in [6]. In addition, the growth in [7] was -91% (active); in assay [8] it was 26.6%; in assay [9] it was 41.7%.

With `Cn1cc(-c2csc(-c3cn(C(=O)OC(C)(C)C)c4ccccc34)n2)c2cccnc21`, the growth was 52.4% in assay [1]; 13% in assay [2]; 57.7% in assay [3]; 83.3% in assay [4]; 61.7% in [5]; 48.5% in assay [6]. Moreover, the figures for the growth in assay [7], in [8] and in assay [9] were 64%, 62.1% and 79.2%, respectively.

As for `Cc1cc(C)nc(NC(N)=NCCc2ccccc2)n1`, the growth in [1] was 55%; in [2], 13.5%; in [3], 23.7%; in assay [4], 46.8%; in assay [5], 31.6%; in [6], 37.7%. The growth was 22% in [7], 38% in assay [8] and 33.8% in [9].

Regarding `O=C(O)/C(=C/c1ccc(O)cc1)c1ccccc1`, the growth in assay [1] was 104%; in assay [2], 104%; in [3] it was 88.4%; in assay [4], 99.7%; in assay [5] it was 93.7%; in [6], 90.4%. For the same compound, the growth in assay [7] is 95.5%; in assay [8], 107%; in assay [9], 102%.

`CN(CSc1ccc(Cl)cc1)c1ccc(CSc2ccc(Cl)cc2)cc1`: the growth in [1] is 62.8%; in assay [2], 96.8%; in [3], 86%; in [4], 84.7%; in assay [5], 53.6%; in assay [6], 38.4%. The growth in assay [7] was 70.9%; in [8], 84%; in assay [9] it was 79.9%.

For `Cn1cc(-c2nc(-c3c[nH]c4ncccc34)cs2)c2cc(F)ccc21`, the growth was 19.6% in assay [1]; 19.6% in assay [2]; 31.6% in assay [3]; 53.3% in assay [4]; 36.7% in assay [5]; 33.6% in assay [6]. Moreover, the growth in assay [7] is 51.4%; in [8], 47.6%; in [9], 60.5%.

As for `OCCNc1nc(Nc2ccc(Cl)c(Cl)c2)nc2ccccc12`, the growth is 26.2% in assay [1]; 9.9% (active) in [2]; 61.1% in assay [3]; 55.5% in assay [4]; 34.2% in assay [5]; 18.8% in assay [6]. Besides, the growth in assay [7] was 34%; in assay [8], 57.1%; in assay [9], 73.6%.

For `Nc1ccccc1NC(=O)c1ccc(CN2CCC/C(=C\c3ccccn3)C2=O)cc1`, the growth is 16.5% in assay [1]; 13.8% in assay [2]; 15.5% in assay [3]; 38.1% in assay [4]; 23.9% in [5]; 44% in [6]. Further, the growth in assay [7] was -15.6% (active); in [8], -23.6% (active); in [9] it was 16.3%.

Consider `CCN1CCN(C(=O)[C@]23CCC(C)(C)C[C@H]2C2=CC[C@@H]4[C@@]5(C)CC/C(=N/O)C(C)(C)[C@@H]5CC[C@@]4(C)[C@]2(C)CC3)CC1`, for which the growth in [1] is 15.4%; in assay [2], 28.3%; in assay [3], 59.3%; in assay [4] it was 70.4%; in assay [5], 38%; in [6] it was 39.6%. Further, the growth in assay [7] was 86.5%; in [8], 87.9%; in assay [9], 73.2%.

In the case of `Cc1nn(-c2ccc(Br)cc2)c2nc3[nH]c(=O)[nH]c(=O)c3nc12`, the growth in [1] was 104%; in assay [2] it was 101%; in [3], 74.6%; in assay [4] it was 104%; in assay [5] it was 101%; in assay [6], 111%. Moreover, the values for the growth in [7], in assay [8] and in [9] were 100%, 102% and 91.2%, respectively.

For the compound `COc1ccc(-c2c(-c3nc4ccc(N5CCOCC5)cc4[nH]3)[nH]c(C)c2C(C)=O)cc1`, the growth is 3.79% (active) in assay [1]; 20.8% in assay [2]; 1.76% (active) in [3]; 39.7% in [4]; 54.3% in [5]; 48.7% in [6]. The growth in [7] is 22.2%; in [8], 15.7%; in [9] it was 45.8%.

For the compound `COC1=C(Br)C(=O)C(OC)=C(Br)C1=O`, the growth in assay [1] was 96.1%; in assay [2], 106%; in assay [3] it was 103%; in assay [4], 95.8%; in assay [5], 104%; in [6], 107%. Moreover, the growth was 99.4% in assay [7], 91.2% in [8] and 117% in assay [9].

As for `Cc1ccc2c(c1)c1nc3cc(C)c(C)cc3nc1n2CCN(C)C`, the growth was 3.18% (active) in [1]; 19% in [2]; 23.9% in assay [3]; 17.1% in [4]; 23.7% in [5]; 25% in [6]. For the same compound, the figures for the growth in [7], in assay [8] and in assay [9] were 15.4%, 12.3% and 17.2%, respectively.

In the case of `C[C@@H](Oc1ccc(C(=O)NS(=O)(=O)C(C)(C)C)cc1C(F)(F)F)c1ccc(Oc2ccccc2)cn1`, the growth in assay [1] was 23.8%; in [2] it was 34.6%; in assay [3], -9.43% (active); in assay [4], 20%; in assay [5] it was 25.6%; in assay [6], 47.5%. The growth was 23.2% in [7], 18% in assay [8] and 47.1% in [9].

For `CC(C)=CCC/C(C)=C/CC/C(C)=C/CC/C(C)=C/CSC[C@H](NC(=O)CCCCCN1CCN(C)CC1)C(=O)NC1CCCCC1`, the growth in [1] is 24%; in assay [2], -39% (active); in [3] it was 81.5%; in assay [4], 85.6%; in assay [5] it was 55.2%; in assay [6] it was 64.4%. The growth in assay [7] was 97.9%; in [8], 87.6%; in [9], 5.53% (active).

Take `CC1(C)CC[C@]2(C(=O)Nc3ccccn3)CC[C@]3(C)C(=CC[C@@H]4[C@@]5(C)C/C(=C/c6ccncc6)C(=O)C(C)(C)[C@@H]5CC[C@]43C)[C@@H]2C1`: the growth in assay [1] was 15.3%; in [2], 9.45% (active); in assay [3], 91.6%; in assay [4] it was 58.4%; in assay [5], 10.3%; in assay [6], 28%. Also, the growth in assay [7] was -49.8% (active); in assay [8] it was 23.9%; in [9], 37.5%.

On to `CN1CCN(c2nc(-c3csc(-c4cccs4)n3)cc3ccccc23)CC1`, for which the growth in assay [1] was 7.33% (active); in [2], -27.3% (active); in [3], 54.5%; in assay [4], 66.1%; in assay [5], 28.8%; in assay [6], 39.8%. Besides, the growth in assay [7] was 43.7%; in assay [8] it was 33.6%; in [9], 68.9%.

In the case of `CC1(C)NC2=C(C(Nc3cccnc3)N1)C(c1ccc([N+](=O)[O-])cc1)C(C(=O)c1ccc(N=[N+]=[N-])cc1)O2` (stereo not drawn), the growth is 104% in [1]; 113% in assay [2]; 96.2% in assay [3]; 98.7% in [4]; 101% in assay [5]; 98.9% in [6]. For the same compound, the growth in assay [7] is 102%; in assay [8], 97.1%; in assay [9], 103%.

As for `C=C(C)[C@@H]1CC[C@]2(C)[C@H](CC=C3[C@@H]4CC(C)(C)CC[C@]4(C(=O)OC)CC[C@]32C)[C@@]1(C)CC/C(N)=N/O`, the growth in [1] is 18.5%; in assay [2] it was 24.3%; in assay [3], 101%; in [4], 67.9%; in assay [5], -81.8% (active); in assay [6], 26.6%. Also, the growth in assay [7] was -19.9% (active); in assay [8], 58.6%; in assay [9], 60.9%.

With `CCc1ccc(-c2ccc(Nc3ccccc3)nn2)cc1S(N)(=O)=O`, the growth in assay [1] is 65.3%; in assay [2], 68%; in [3], 123%; in [4], 105%; in assay [5], 80.8%; in assay [6] it was 60.6%. Also, the growth in assay [7] was 79.8%; in assay [8] it was 81.1%; in assay [9] it was 87.7%.

With `CC1(C)C(=O)CC[C@]2(C)[C@H]3C(=O)C=C4[C@@H]5C[C@@](C)(C(=O)NCCNCCN)CC[C@]5(C)CC[C@@]4(C)[C@]3(C)CC[C@@H]12`, the growth is 99.4% in assay [1]; 98% in assay [2]; -29.7% (active) in [3]; 98.4% in assay [4]; 88.3% in assay [5]; 90.4% in assay [6]. Besides, the values for the growth in [7], in assay [8] and in [9] were 96.8%, 98.1% and 104%, respectively.

Take `COc1cc(-c2cc(-c3nc4cc(Cl)c(Cl)cc4[nH]3)[nH]n2)cc(OC)c1OC`: the growth was 52% in assay [1]; 72.6% in assay [2]; 70.4% in assay [3]; 78.1% in assay [4]; 75.7% in assay [5]; 5.57% (active) in assay [6]. The growth was 19.6% in assay [7], 24.1% in assay [8] and 47.6% in assay [9].

Regarding `CC(=O)c1c(C)[nH]c(-c2nc3ccc(N4CCN(C)CC4)cc3[nH]2)c1-c1ccc(OCC2CCOCC2)cc1`, the growth in assay [1] is 5.23% (active); in assay [2] it was 8.59% (active); in assay [3] it was -9.92% (active); in [4], 42.7%; in assay [5], 48.2%; in [6], 40.4%. Also, the results for the growth in assay [7], in assay [8] and in assay [9] were -1.59% (active), 20.4% and 45.7%, respectively.

Consider `O=c1c2sc3ncc(Br)cc3c2ncn1-c1cccc(Cl)c1`, for which the growth in assay [1] was 88.5%; in assay [2] it was 71.5%; in assay [3], 16.4%; in [4] it was 89.5%; in assay [5], 33.4%; in assay [6] it was 81.9%. The results for the growth in assay [7], in [8] and in assay [9] were 76.2%, 80.3% and 78%, respectively.

Regarding `O=C1CN(c2ccccc2)C(=O)C1C(=O)Nc1ccc(Cl)c(Cl)c1` (stereo not drawn), the growth in assay [1] is 27.9% [100 µM]; in assay [2] it was 3.98% [100 µM] (active); in assay [3], 6.38% [100 µM] (active); in assay [4] it was 3.37% [100 µM] (active); in assay [5], -7.08% [100 µM] (active); in assay [6], 27.1% [100 µM]. The results for the growth in assay [7], in assay [8] and in assay [9] were -6.23% [100 µM] (active), -3.41% [100 µM] (active) and 33.4% [100 µM], respectively.

For `COc1ccc(NC(=O)c2ccoc2COc2ccccc2)cc1`, the growth in assay [1] was 89%; in assay [2] it was 107%; in assay [3], 87.2%; in [4], 89.6%; in assay [5], 96.1%; in [6], 91.3%. Moreover, the growth was 100% in [7], 82.7% in [8] and 94.6% in assay [9].

`O=C1C=C(C(O)c2ccc(O)cc2)C(=O)c2ccccc21` (stereo not drawn): the growth in [1] is 94.9%; in [2], 115%; in [3], 102%; in assay [4], 110%; in [5], 95.1%; in [6], 99.5%. Moreover, the figures for the growth in [7], in assay [8] and in [9] were 96.5%, 101% and 120%, respectively.
